Measurements published in publication PMC5540273 (PLoS ONE, 2017).

Legend:
Conditions in all cases: concentration: 1 μM, replicates: in singlicate; n = 1
ERK1 = test system: T1, ERK1
T1 construct: gene MAPK3

ERK2 = test system: T2, ERK2
T2 construct: gene MAPK1

ERK3 = test system: T3, ERK3
T3 construct: gene MAPK6

ERK4 = test system: T4, ERK4
T4 construct: gene MAPK4

ERK5 = test system: T5, ERK5
T5 construct: gene MAPK7

ERK8 = test system: T6, ERK8
T6 construct: gene MAPK15

ERN1 = test system: ERN1
FAK = test system: T7, FAK
T7 construct: gene PTK2

FER = test system: FER
FES = test system: FES
FGFR1 = test system: FGFR1
FGFR2 = test system: FGFR2
FGFR3 = test system: FGFR3
FGFR4 = test system: FGFR4
FGR = test system: FGR
FLT1 = test system: FLT1
FLT3-autoinhibited = test system: FLT3-autoinhibited
FLT3 = test system: FLT3
FLT4 = test system: FLT4
FRK = test system: FRK
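Further: KINOMEscan kinase panel screen.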

| Structure (SMILES) | %Inh (ERK1) | %Inh (ERK2) | %Inh (ERK3) | %Inh (ERK4) | %Inh (ERK5) | %Inh (ERK8) | %Inh (ERN1) | %Inh (FAK) | %Inh (FER) | %Inh (FES) | %Inh (FGFR1) | %Inh (FGFR2) | %Inh (FGFR3) | %Inh (FGFR4) | %Inh (FGR) | %Inh (FLT1) | %Inh (FLT3-autoinhibited) | %Inh (FLT3) | %Inh (FLT4) | %Inh (FRK) |
| --- | --- | --- | --- | --- | --- | --- | --- | --- | --- | --- | --- | --- | --- | --- | --- | --- | --- | --- | --- | --- |
| CCS(=O)(=O)c1ccc(OC)c(Nc2nccc(-c3c(-c4cccc(NC(=O)c5c(F)cccc5F)c4)nn4ncccc34)n2)c1 [GSK326180] | 0% | 5% | 13% | 47% | 0% | 0% | 22% | 0% | 22% | 0% | 0% | 0% | 16% | 16% | 64% | 90% | 0% | 0% | 29% | 61% |
| COc1cc(Nc2nccc(N3CCC(NC(=O)Nc4cccc(C(C)=O)c4)C3)n2)cc(OC)c1OC (centres unmarked) [GSK1379753] | 0% | 0% | 9% | 15% | 0% | 0% | 5% | 0% | 22% | 0% | 3% | 0% | 9% | 14% | 14% | 19% | 0% | 63% | 6% | 0% |
| CCCCc1nn2ncccc2c1-c1ccnc(Nc2ccc(N3CCN(C)CC3)cc2)n1 [GW684941] | 0% | 0% | 46% | 0% | 0% | 63% | 0% | 0% | 47% | 14% | 97.9% | 96.9% | 89% | 68% | 91.9% | 98% | 93.3% | 99.5% | 95.6% | 95% |
| CC(C)(C)c1ccc2nccc(Nc3cccc(O)c3)c2c1 [GW856795] | 0% | 0% | 0% | 0% | 0% | 0% | 66% | 0% | 0% | 0% | 0% | 0% | 0% | 0% | 54% | 0% | 64% | 10% | 0% | 84% |
| COC(=O)Nc1nc2cc(Oc3ccc(NC(=O)Nc4cc(C(F)(F)F)ccc4F)cn3)ccc2[nH]1.Cl.Cl [GW681170] | 8% | 0% | 0% | 1% | 0% | 95.3% | 0% | 0% | 23% | 0% | 7% | 0% | 4% | 3% | 15% | 94.1% | 40% | 99.1% | 79% | 55% |
| CN(C)Cc1ccc(-c2ccc3c(Nc4ccc(Oc5ccccn5)cc4)ccnc3c2)o1 [GW567148] | 0% | 0% | 0% | 0% | 0% | 23% | 0% | 0% | 20% | 5% | 0% | 12% | 5% | 0% | 81% | 32% | 53% | 95.5% | 21% | 25% |
| Cl.c1ccc(-c2ccc3c(Nc4ccc5[nH]ccc5c4)ccnc3c2)nc1 [GW440138] | 8% | 0% | 0% | 6% | 0% | 0% | 0% | 0% | 0% | 0% | 63% | 63% | 58% | 29% | 53% | 98.1% | 0% | 0% | 92.9% | 17% |
| Cc1occc1-c1ncc(OC[C@@H](N)Cc2c[nH]c3ccccc23)cc1-c1ccc2[nH]nc(C)c2c1.O=C(O)C(F)(F)F [GSK682037] | 94.1% | 82% | 5% | 15% | 0% | 0% | 6% | 40% | 76% | 47% | 6% | 0% | 1% | 0% | 77% | 11% | 0% | 0% | 3% | 57% |
| C[C@@H]1CC[C@@H](C(=O)Nc2ccccc2)CN1c1cc(-c2ccc3c(N)n[nH]c3c2)nc(N)n1 [GSK2286062] | 10% | 0% | 0% | 28% | 0% | 0% | 0% | 0% | 13% | 12% | 0% | 0% | 4% | 0% | 19% | 0% | 0% | 0% | 0% | 0% |
| c1ccc(-c2cnc3nccnn23)cc1 [AH20685] | 8% | 0% | 0% | 0% | 0% | 0% | 0% | 0% | 0% | 11% | 0% | 0% | 0% | 0% | 10% | 0% | 0% | 43% | 0% | 18% |
| CC(C)c1nc(-c2cccc(NS(=O)(=O)c3c(F)cccc3F)c2F)c(-c2ccnc(Nc3ccc(N4CCOCC4)nc3)n2)s1 [GSK2008607] | 0% | 0% | 9% | 42% | 2% | 93.5% | 65% | 32% | 71% | 23% | 60% | 82% | 67% | 48% | 98.7% | 98.6% | 0% | 70% | 99.9% | 98.8% |
| COc1cccc(C(=O)Nc2cccc(Oc3ccc4nc(NC(=O)C5CC5)cn4n3)c2)c1 | 4% | 6% | 0% | 0% | 0% | 14% | 0% | 1% | 0% | 0% | 22% | 88% | 41% | 48% | 98% | 99.9% | 24% | 89% | 100% | 94.9% |
| COc1cccc(NC(=O)NC2CCN(c3ccnc(Nc4cc(OC)c(OC)c(OC)c4)n3)C2)c1 (centres unmarked) [GSK1379763] | 0% | 0% | 7% | 25% | 0% | 0% | 7% | 0% | 0% | 8% | 0% | 0% | 8% | 1% | 25% | 24% | 14% | 62% | 37% | 0% |
| Clc1ccc(-c2nn3ncccc3c2-c2ccnc(Nc3ccc4c(c3)OCCO4)n2)cc1 [GW829116] | 0% | 12% | 3% | 0% | 0% | 1% | 0% | 0% | 0% | 0% | 0% | 0% | 0% | 0% | 75% | 54% | 0% | 59% | 35% | 0% |
| CCc1ccc(-c2ccc3c(c2)-c2c(cnn2C)S(=O)(=O)N3C)cc1 | 4% | 6% | 0% | 0% | 0% | 0% | 0% | 38% | 0% | 0% | 3% | 0% | 0% | 0% | 0% | 0% | 9% | 0% | 0% | 0% |
| Cl.NC(=O)c1cccc(Nc2nccc(Nc3ccc(Oc4c(Cl)cccc4Cl)c(Cl)c3)n2)c1 [GW659009] | 0% | 0% | 0% | 0% | 0% | 10% | 12% | 0% | 0% | 0% | 0% | 0% | 0% | 0% | 31% | 0% | 12% | 33% | 0% | 7% |
| Oc1cc(Nc2ccnc3cc(I)ccc23)ccc1F [GW552771] | 0% | 0% | 0% | 0% | 0% | 11% | 0% | 0% | 11% | 0% | 23% | 0% | 13% | 0% | 84% | 44% | 0% | 0% | 45% | 72% |
| O=C(Nc1n[nH]c2cc(-c3ccoc3)ccc12)C1CC1 [SB-738481] | 0% | 0% | 0% | 0% | 0% | 84% | 0% | 7% | 0% | 5% | 0% | 0% | 7% | 0% | 22% | 27% | 17% | 91.8% | 0% | 0% |
| COc1cc(Nc2nccc(-c3c(-c4cccc(NC(=O)c5c(F)cccc5F)c4)nn4ncccc34)n2)cc(OC)c1OC [GSK327238] | 6% | 15% | 3% | 29% | 68% | 0% | 30% | 38% | 77% | 50% | 66% | 61% | 31% | 9% | 99.1% | 99.2% | 0% | 96.1% | 99.8% | 96.9% |
